Active and inactive are the calls of the source.

A short description of this assay: resazurin metabolic signal in A549 cells – cell-based, resazurin fluorescence, 24 h, PK04 Diversity Set, profiling panel (AID 1171). Further: test concentration not given here. The following applies: A549 viability, higher = more signal, called active from +8 up or from −8 down.
As for `O=C1C[C@]2(c3ccc([N+](=O)[O-])cc3)C(=O)N(Cc3ccccc3)c3cc(CO)ccc3[C@H]2N1CC12CC3CC(CC(C3)C1)C2`, the z-score is -0.849 (inactive).

Turning to `Cc1c(NC(=O)/C(C#N)=C/C=C/c2ccc(N(C)C)cc2)c(=O)n(-c2ccccc2)n1C`, the z-score is 0.765 (inactive). Take `COCCOC(=O)N1C(=O)[C@@]2(c3ccccc31)[C@H](c1ccc(OCCO)cc1)N1[C@H](c3ccccc3)[C@H](c3ccccc3)OC(=O)[C@H]1[C@@H]2C(=O)Nc1nc2ccccc2s1`: the z-score is 0.294 (inactive). The result for `COCCCNC(=O)[C@@]1(Sc2ccc(C)cc2)CC(=O)N(Cc2cc(C(F)(F)F)cc(C(F)(F)F)c2)[C@@H]1c1ccc(CO)cc1` reads -1.07 (inactive); that for `CCCC[C@@H]1C[C@H]1[C@@H](NC(=O)c1ccccc1)c1ccc(Cl)cc1`, 2.09 (inactive); that for `CC(C)C(CO)N1C(=O)[C@]2(C)C3C(=O)OCCC/C=C\[C@H]3OC23C=CCN(c2ccc(Cl)cc2)C(=O)[C@@H]13` (stereo not given in full), -0.503 (inactive).

For `COC(=O)[C@@]1(Cc2ccc(OC)cc2)[C@H]2c3cc(C(=O)N4CCCC4)n(CCc4cc5ccccc5[nH]4)c3C[C@H]2CN1C(=O)c1ccccc1`, the z-score was -0.0485 (inactive). On to `CCCC[C@@H]1C[C@H]1[C@@H](NC(=O)c1cccnc1)c1ccc(-c2ccccc2)cc1`, for which the z-score is 3.07 (inactive). The result for `[N-]=[N+]=Nc1ccccc1[C@@H]1OC(c2ccc(OCCCO)cc2)=N[C@]1(CCS(=O)(=O)c1ccccc1)C(=O)NCCN1CCOCC1` reads 0.465 (inactive); that for `C[C@@H](OCc1ccccc1)C1NC(=O)[C@@]23C(=O)N[C@@H](Cc4ccccc4)C2[C@H](C)[C@@]2(C)O[C@H]2C3/C=C/C/C=C\CNC(=O)CNC1=O` (stereo not given in full), -0.694 (inactive); that for `C=C(CCCC)/C(=C/C[C@@H](OC(=O)c1ccncc1)c1cccc(OCCO)c1)c1cnc2ccccc2c1`, 0.586 (inactive).

Consider `CC(=O)n1cc(C(O)C2C=CC3C(=O)N(c4ccccc4)C(=O)C3N2Nc2ccccc2)c2ccccc21` (stereo not given), for which the z-score was -1.05 (inactive). The same measure for `C=CCN1C(=O)[C@]2(CC=C)N=C(c3ccc(OCCCO)cc3)O[C@@H]2c2ccccc21`: -1.95 (inactive). The result for `CCOC(=O)C[C@H]1[C@H](OC(=O)Cc2ccc3c(c2)OCO3)[C@@H](NC(=O)C2CCCCC2)c2cc(OCCCO)ccc2N1C(=O)c1ccc2ccccc2n1` reads 0.125 (inactive); that for `O=C1O[C@@H](c2ccccc2)[C@@H](c2ccccc2)N2[C@@H](c3ccccc3OCCO)[C@]3(C(=O)Nc4ccc(C#CC5=CCCCC5)cc43)[C@@H](C(=O)NC[C@H](O)c3ccccc3)[C@H]12`, -1.46 (inactive).

Turning to `O=C1OCC=C[C@H]2OC34C=CCN(Cn5nnc6ccccc65)C(=O)[C@H]3N(CCCCCCO)C(=O)[C@@H]4[C@@H]12` (stereo not given in full), the z-score was -0.402 (inactive).

For `COCCCNC(=O)[C@]1(Cc2ccccc2N=[N+]=[N-])N=C(c2ccc(OCCCO)cc2)O[C@@H]1c1ccccc1N=[N+]=[N-]`, the z-score was -2.56 (inactive).

Consider `CC(C)c1ccc(NN2C(C(O)c3ccco3)C=CC3C(=O)N(c4ccccc4)C(=O)C32)cc1` (stereo not given), for which the z-score was -0.635 (inactive). The same measure for `Cc1ccc(S[C@]2(C(=O)NCC(C)C)CC(=O)N(Cc3ccccc3Cl)[C@@H]2c2ccc(CO)cc2I)cc1`: 0.622 (inactive). The result for `C=CCC(OC(C)=O)[C@@H]1[C@@H](N(Cc2ccc(-c3ccccc3)cc2)C(=O)c2cccc3ccccc23)c2cc(OCCCO)ccc2N1C(=O)Cc1ccc2ccccc2c1` (stereo not given in full) reads 0.74 (inactive); that for `CC=CC(O)C1C=CC2C(=O)N(C)C(=O)C2N1Nc1ccc([N+](=O)[O-])cc1[N+](=O)[O-]` (stereo not given), -0.574 (inactive). Regarding `CC(C)(C)OC(=O)CC[C@]1(C(=O)NCCN2CCOCC2)N=C(c2ccc(OCCCO)cc2)O[C@H]1c1ccccc1`, the z-score is 0.0762 (inactive).

Turning to `CCCCC(=C=CC[C@@H](O)c1ccc(OCCO)cc1)C[C@@H](O)COCc1ccccc1`, the z-score is 0.812 (inactive). The same measure for `COC(=O)[C@H](Cc1ccccc1)N1CC(/C=C/C2CC2)=C[C@@H]1[C@@H](O)Cc1ccccc1`: 0.73 (inactive); for `COCCOC(=O)N1C(=O)[C@@]2(c3cc(C#CCC(C(=O)OC)C(=O)OC)ccc31)[C@H](c1ccc(OCCO)cc1)N1[C@H](c3ccccc3)[C@H](c3ccccc3)OC(=O)[C@H]1[C@@H]2C(=O)N1CCN(c2ncccn2)CC1`: 1.83 (inactive). The same measure for `CN(C)C(=O)[C@]1(CCC(=O)OC(C)(C)C)N=C(c2ccc(OCCCO)cc2)O[C@@H]1c1ccccc1`: 0.534 (inactive). The result for `COCCOC(=O)N1C(=O)[C@@]2(c3cc(C#CC4(O)CCCCCC4)ccc31)[C@H](C(N)=O)[C@H]1C(=O)O[C@H](c3ccccc3)[C@H](c3ccccc3)N1[C@@H]2c1ccccc1OCCO` reads -2.63 (inactive); that for `CC(CO)N1C(=O)[C@@H]2C3C(=O)OCCC/C=C\[C@H]3OC23C=CCN(Cn2nnc4ccccc42)C(=O)[C@@H]13` (stereo not given in full), -0.0257 (inactive). For the compound `COC(=O)[C@@]1(Cc2ccc(OC)cc2)[C@H]2c3cc(C(=O)N(C)C)n(CCc4c[nH]c5ccc(O)cc45)c3C[C@H]2CN1C(=O)c1ccccc1`, the z-score is -1.33 (inactive). The same measure for `O=c1cccc(-c2cccc(Cl)c2)o1`: 0.0053 (inactive).

For the compound `O=C1O[C@H](c2ccccc2)[C@H](c2ccccc2)N2[C@H]1[C@@H](C(=O)O)[C@]1(C(=O)Nc3ccccc31)[C@H]2c1ccc(O)cc1`, the z-score is 0.769 (inactive). The result for `COCCOC(=O)N1C(=O)[C@@]2(c3ccccc31)[C@H](C(=O)N1CCN(c3ncccn3)CC1)[C@H]1C(=O)O[C@H](c3ccccc3)[C@H](c3ccccc3)N1[C@@H]2c1ccc(OCCO)cc1` reads 0.218 (inactive); that for `CCOC(=O)C1=C[C@@H](c2ccccc2)N(S(=O)(=O)c2ccc(C)cc2)[C@H]1c1cccc(Cl)c1`, 0.776 (inactive). In the case of `O=C1c2ccccc2[C@](Cc2ccccc2I)(C(=O)NCCN2CCOCC2)[C@H](c2ccc(CO)cc2)N1Cc1ccccc1`, the z-score is 0.0188 (inactive). The result for `O=C(O)[C@H]1C[C@H]2C(=O)N3CCC[C@H]3C(=O)N2[C@H]1c1cccc(OCCO)c1` reads 1.04 (inactive).
